Each structure is given as a SMILES string. The whole screen tested about 310,000 compounds, of which about 1,500 (0.48%) were called active.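 The calls were made as follows: active = initial fluorescence not abnormally high and integrated response B-score, plate-corrected, over 3 SD above library mean; inactive = the rest.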 Many of the other results were omitted from the sample, so actives are more common in it than they were.

The assay deals with High affinity choline transporter 1 (Homo sapiens) (UniProt Q9GZV3). The assay can be described thus: allosteric activators of human choline transporter – cell-based, membrane potential dye, choline EC20, primary screen (AID 488977). The following applies: CHT-expressing cells, at 10 µM, LV-AA mutant CHT in HEK293 cells; stronger effect = higher value.
Chain of High affinity choline transporter 1 (Homo sapiens) (Q9GZV3 whole entry, looked up): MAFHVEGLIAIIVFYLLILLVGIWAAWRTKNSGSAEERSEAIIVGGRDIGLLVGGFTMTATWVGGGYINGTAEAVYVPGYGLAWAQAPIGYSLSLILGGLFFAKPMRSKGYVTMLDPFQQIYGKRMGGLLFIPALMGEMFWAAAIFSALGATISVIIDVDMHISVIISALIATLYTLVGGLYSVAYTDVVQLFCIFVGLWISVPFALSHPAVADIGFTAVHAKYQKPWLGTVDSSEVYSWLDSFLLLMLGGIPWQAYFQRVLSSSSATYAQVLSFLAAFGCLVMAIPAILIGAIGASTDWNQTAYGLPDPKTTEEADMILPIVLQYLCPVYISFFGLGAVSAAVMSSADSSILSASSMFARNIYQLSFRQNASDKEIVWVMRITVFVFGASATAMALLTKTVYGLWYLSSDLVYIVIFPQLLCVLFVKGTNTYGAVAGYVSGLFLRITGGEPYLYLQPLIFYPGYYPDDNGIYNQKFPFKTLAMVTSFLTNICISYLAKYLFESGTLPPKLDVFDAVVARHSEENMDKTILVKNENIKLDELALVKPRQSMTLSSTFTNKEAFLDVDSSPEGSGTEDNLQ
`O=C(Nc1ccc(Cl)cn1)c1cnn2cccnc12`: the B-score entry is “inactive”.
Consider `COc1cccc(N2CC(NC(=O)c3ccc4ccccc4c3)CC2=O)c1` (stereo unspecified), for which the B-score result was “inactive”.
For `COc1cc2c(cc1O)C(SC)=NC(C)(C)C2`, the B-score entry was “inactive”.
As for `COc1ccc2nc(/N=C(\N)NC(=O)Nc3ccccc3)nc(C)c2c1`, the B-score entry is “inactive”.
Take `CN1CCN(C2Cc3ccc(Cl)cc3Sc3ccc(F)cc32)CC1` (stereo unspecified): the B-score result is “inactive”.
`COc1ccc2c(c1)[C@H]1[C@H](CO2)[C@H](c2ccccc2)[C@]2(C)C(=O)Nc3cc(F)c(F)cc3C(=O)N12`: the B-score entry was “inactive”.
For `CC(OC(=O)C1CC(=O)N(Cc2ccccc2)C1)C(=O)Nc1ccccc1[N+](=O)[O-]` (stereo unspecified), the B-score entry was “inactive”.
In the case of `COc1ccc(CCNc2cc(N3CCN(C(=O)c4ccccc4OC)CC3)ccc2[N+](=O)[O-])cc1OC`, the B-score entry was “inactive”.
Regarding `CC1=CC(C)(C)N(C(=O)CSc2nnc(-c3ccccc3)o2)c2ccc(C)cc21`, the B-score was 9.98 (active).
Next, `COC(=O)[C@]1(C)N[C@H](c2ccc(-c3ccc(Cl)c(Cl)c3)cc2)[C@@H]2C(=O)N(C)C(=O)[C@@H]21`: “inactive”; `Cc1ccc(S(=O)(=O)N2CCC(C(=O)NCCC3=CCCCC3)CC2)cc1C`: “inactive”.
To `CCOC(=O)CN(C)S(=O)(=O)c1ccc(-c2cc(C(=O)OC)sc2C(F)(F)F)cc1` belongs “inactive”.
As for `CC1CCC2(CC1)NC(=O)N(CC(=O)c1ccc3c(c1)OCO3)C2=O` (stereo unspecified), the B-score entry was “inactive”.
Take `CCN1C(=O)[C@@H]2[C@@H](c3ccc(-c4ccc(OC)cc4)c(OC)c3)N3CCC[C@@]3(C(=O)OC)[C@@H]2C1=O`: the B-score result was “inactive”.
Turning to `COC(=O)c1cc2nc(-c3ccccc3)cc(C(F)(F)F)n2n1`, the B-score entry was “inactive”.
As for `CCCCCN(C(=O)CCC(=O)OCCOc1ccc(OC)cc1)c1c(N)n(CCCC)c(=O)[nH]c1=O`, the B-score entry was “inactive”.
With `CCN1C(=NCCc2cccnc2)N[C@@H](c2ccccc2)C(C(=O)OC)=C1C`, the B-score result was “inactive”.
`Nc1nonc1-n1nnc(C(=O)N/N=C/c2ccccc2O)c1CN1CCCC1`: the B-score result was “inactive”.
Turning to `OCCCNc1nc(-c2ccccc2)c2cc(Cl)ccc2n1`, the B-score result was “inactive”.
In the case of `Cc1cc(NC(=O)c2cnn3cccnc23)n(-c2ccccc2)n1`, the B-score was 6.76 (active).
Regarding `Cc1ccc(C(=O)NC2CCCC(C)C2C)cc1S(=O)(=O)N1CCCCC1` (stereo unspecified), the B-score entry was “inactive”.
To `Cn1cc[n+](C)c1COc1ccc(C=O)cc1` belongs “inactive”; to `COc1cc2c(cc1OC)C(Nc1ccc(S(N)(=O)=O)cc1)=NC(C)(C)C2`, 9.17 (active); to `Cc1nnc(SCCCn2c(N3CCCCC3)nc3c2c(=O)[nH]c(=O)n3C)s1`, “inactive”.
Consider `COc1ccc(Nc2nnc(C)c3ccccc23)cc1`, for which the B-score result is “inactive”.
For `Cc1cc(C)cc(NC(=O)COc2coc(CN3CCN(c4ccccc4)CC3)cc2=O)c1`, the B-score result is “inactive”.
As to `O=C(COC(=O)C1CCN(S(=O)(=O)c2ccc3c(c2)OCCO3)CC1)Nc1ccccc1OC(F)F`, the B-score was 6.95 (active).
Take `NC(N)=Nc1nc(-c2ccccc2)c2cc(Cl)ccc2n1`: the B-score result is “inactive”.
Turning to `COc1cc(/C=N/NC(=O)c2cc(-c3ccccc3C)nc3ccccc23)cc(OC)c1O`, the B-score result was “inactive”.
`c1ccc(C2c3[nH]c4ccccc4c3CCN2Cc2cccn2-c2cccnc2)nc1` (stereo unspecified): the B-score result was “inactive”.
On to `CC(C)(C)Nc1nc(-c2ccccn2)nc2ccccc12`, for which the B-score is 6.37 (active).
For the molecule `CC(=O)N1CC[n+]2c(-c3ccc([N+](=O)[O-])cc3)csc21`, the B-score was 7.27 (active).
Take `Nc1nc(SCC(=O)NCCN2CCOCC2)nc2sc3c(c12)CCC3`: the B-score result is “inactive”.
Next, `CCCCCCCCCCOC(=O)Cn1c(COc2ccc(C)cc2)[n+](C)c2ccccc21`: 9.75 (active).
Take `O=C(N/N=C/c1cc(Br)c(O)c([N+](=O)[O-])c1)C(O)(c1ccccc1)c1ccccc1`: the B-score entry is “inactive”.
As for `O=[N+]([O-])c1ncc(Br)cc1Nc1ccccc1`, the B-score result was “inactive”.
In the case of `Cc1ccc2nc(NC(=O)CSc3nc(=O)n(CCCN(C)C)c4c3CCC4)sc2c1`, the B-score result was “inactive”.
For the molecule `Nc1ccccc1SCc1cc([N+](=O)[O-])cc2c1OCOC2`, the B-score is 7.8 (active).
For the molecule `CC1CCc2[nH]c3ccc(C(=O)N(C)CC(=O)Nc4cccc(F)c4)cc3c2C1` (stereo unspecified), the B-score result is “inactive”.
With `Cc1sc2ncnc(N3CCC(C(=O)NNC(=O)c4ccc(F)cc4)CC3)c2c1C`, the B-score result was “inactive”.
On to `CCN1C(=O)[C@H]2[C@@H](c3ccc(-c4ccc(F)cc4)cc3)N[C@@](Cc3ccccc3)(C(=O)OC)[C@H]2C1=O`, for which the B-score entry was “inactive”.
Consider `CCN(CC(=O)Nc1cccc(S(=O)(=O)N2CCCCC2)c1)Cc1ccccc1`, for which the B-score entry was “inactive”.
To `CCOC(=O)C(C)Sc1nc2ccccc2c(=O)n1CC1CCCCC1` (stereo unspecified) belongs “inactive”; to `Cc1nnc(C)c2c(C)n(N)c(C)c12`, 9.77 (active); to `COc1ccc2sc(N(CCCN(C)C)C(=O)c3ccc(S(=O)(=O)N(C)C4CCCCC4)cc3)nc2c1`, “inactive”.
For the molecule `O=S(=O)(O)Oc1c[nH]c2ccccc12`, the B-score result is “inactive”.
In the case of `Cc1ccc(-c2c[n+](CC(=O)Nc3ccccc3)c3n2CCC3)cc1`, the B-score entry is “inactive”.
Next, `C1=C(CCNc2ncnc3c2cnn3-c2ccccc2)CCCC1`: “inactive”; `O=C(CSc1nnc(-c2ccccc2)o1)N1CCOCC1`: “inactive”; `O=C(NCCc1ccco1)C(=O)NCCC1CCCCN1S(=O)(=O)c1ccccc1` (stereo unspecified): “inactive”.
For `COc1cc(OC)c(NC(=O)c2ccc(Br)o2)cc1Cl`, the B-score entry is “inactive”.
`CCCCCCCCCCOC(=O)Cn1c(COc2cccc(OC)c2)[n+](C)c2ccccc21`: the B-score was 10.7 (active).
For the molecule `Nc1scc[n+]1Cc1cccc2cccnc12`, the B-score is 6.75 (active).
Regarding `O=C(CSC1=NS(=O)(=O)c2cc(F)ccc2N1)Nc1ccccc1F`, the B-score result was “inactive”.
On to `CN(C)/C=C/C(=O)c1cnc2sccn2c1=O`, for which the B-score is 6.34 (active).
Regarding `COc1ccc(/C=C2\SC(=S)N(CCCC(=O)NC3CCCC3)C2=O)cc1OC`, the B-score result was “inactive”.
As to `COc1ccc(NC(=O)CN(C)C(=O)CC2CCCCC2)cc1`, the B-score result was “inactive”.
Turning to `O=Cc1ccc(OCc2cn3ccccc3n2)cc1`, the B-score was 7.07 (active).
To `CCc1ccc(Nc2n[n+](-c3ccccc3)c(-c3cccc(Cl)c3Cl)s2)cc1` belongs “inactive”; to `Cc1ccc(C)c(OCCC(=O)Nc2cccc(S(=O)(=O)N3CCCC3)c2)c1`, “inactive”.
In the case of `C=CCNc1nnc(SCC(=O)N2CCCCC2)c2ccccc12`, the B-score result was “inactive”.
Regarding `C#CCOCCOCCOCCNc1nc(N2CCN(C(=O)CCCCCCCCCCNC(=O)[C@H](CCCCN)n3cc(C)nn3)CC2)nc(N2CCN(C(=O)CCCCCCCCCCNC(=O)[C@H](CO)n3cc(CCCSC)nn3)CC2)n1`, the B-score was 7.24 (active).
In the case of `CCCCN(CCCC)CC(O)Cn1c2ccccc2c(=O)c2ccccc21` (stereo unspecified), the B-score is 8.77 (active).
As for `CCOC(=O)c1c(C)oc2cc(Sc3ccccc3)c(O)c(O)c12`, the B-score entry was “inactive”.
To `COc1ccc(Cl)cc1NC(=O)CN(C)C(=O)c1cc2ccccc2cc1OC` belongs “inactive”; to `O=[N+]([O-])c1ccc(N2CCNCC2)cc1NCc1cccnc1`, 6.95 (active); to `COc1ccc(C(=O)NCC2CCCN2S(=O)(=O)c2cccs2)cc1OC` (stereo unspecified), “inactive”.
Consider `COc1cc(C(=O)NCC(=O)NCCSc2ccc(Br)cc2)cc(OC)c1OC`, for which the B-score entry is “inactive”.
Consider `Cc1cc(=O)oc2c(C)c(OC(C)C(=O)NC3CCN(Cc4ccccc4)CC3)ccc12` (stereo unspecified), for which the B-score was 6.43 (active).
For the molecule `CCCC(=O)Nc1ccc(Cl)c(NC(=O)c2ccc(Br)o2)c1`, the B-score result was “inactive”.
Take `Cc1cc(=O)oc2ccc(OCC(=O)O)cc12`: the B-score result is “inactive”.
With `O=C(CCC(=O)c1cccs1)Nc1nc2ccccc2s1`, the B-score result is “inactive”.
With `CN1C(C(=O)NCc2ccco2)CC2Cn3c(nc4ccccc43)C21` (stereo unspecified), the B-score entry was “inactive”.
With `Cc1ccc(Cn2cc(C(=O)NN)c(=O)c3ccc(F)cc32)cc1`, the B-score result is “inactive”.
Take `COc1ccc(NC(=O)CCC(=O)N2CCN(S(=O)(=O)c3ccc(C)cc3)CC2)c(OC)c1`: the B-score entry was “inactive”.
As for `CN1CCN(c2nc(Nc3ccc(O)cc3)nc3ccccc23)CC1`, the B-score is 6.97 (active).
To `Cc1cccc(N2CCN(c3ccc(C(N)=O)cc3[N+](=O)[O-])CC2)c1C` belongs “inactive”.
`N=c1c2c3c(sc2nc2n1CCCCC2)CCCC3`: the B-score entry was “inactive”.
`Cc1cc(O)c(Sc2ccccc2)c(=O)o1`: the B-score entry is “inactive”.
With `COc1ccc(C(=NN)c2ccc(OC)cc2)cc1`, the B-score entry was “inactive”.
To `CCCCn1c(N)c(N(CCC(C)C)C(=O)c2ccc(COc3ccccc3)o2)c(=O)[nH]c1=O` belongs 12.1 (active); to `Cc1ccc(-c2cc(=O)[nH]c(NCc3ccccc3)n2)cc1`, “inactive”; to `C=CCOc1cccc(C2C(C(=O)c3ccc(C)o3)=C(O)C(=O)N2c2nnc(C)s2)c1` (stereo unspecified), “inactive”.
On to `COc1cc2nc(N3CCN(C(=O)[C@@H]4CCCO4)CC3)nc(N)c2cc1OC`, for which the B-score was 8.15 (active).
To `CCN(CC(=O)Nc1c(F)cccc1F)C(=O)c1ccc(-c2ccccc2)cc1` belongs “inactive”; to `COC(=O)c1c(C)[nH]c(C)c1-c1ccc([N+](=O)[O-])cc1`, “inactive”; to `CCCOc1ccccc1C1CC(=O)Nc2cc3c(cc21)OCO3` (stereo unspecified), 7.15 (active).
To `O=C(NCC(c1ccco1)N1CCc2ccccc21)c1cccc(F)c1` (stereo unspecified) belongs “inactive”; to `CCCCN(C1CCS(=O)(=O)C1)S(=O)(=O)c1ccc(C(C)C)cc1` (stereo unspecified), “inactive”; to `CCC1Nc2ncnc(N3CCN(c4ccccc4)CC3)c2N(Cc2ccc(Cl)cc2)C1=O` (stereo unspecified), “inactive”.
Regarding `Cc1noc(C)c1CSCC(=O)Nc1ccc(Br)cc1Cl`, the B-score result is “inactive”.
Regarding `CCCCCCSc1ccc([C@@H]2[C@@H]3C(=O)N(CC)C(=O)[C@@H]3[C@]3(C(=O)OC)CCCCN23)cc1OC`, the B-score entry is “inactive”.
Turning to `COc1ccc(C(=O)NCc2cn3ccccc3n2)cc1`, the B-score result was “inactive”.
As for `Cc1cc(NC(=O)Nc2ccccc2)n(-c2ccccc2)n1`, the B-score result was “inactive”.
Take `Cc1c(NC(=O)C(C)OC(=O)c2c3c(nc4ccccc24)CCC(C)C3)c(=O)n(-c2ccccc2)n1C` (stereo unspecified): the B-score entry was “inactive”.
For `O=C(NCCCc1ccccc1)C(=O)NCC1OCCN1S(=O)(=O)c1ccccc1` (stereo unspecified), the B-score entry is “inactive”.
Next, `O=C(Nc1ccc(S(=O)(=O)N2CCCCC2)cc1)C1CCN(C(=O)c2ccc(F)cc2)CC1`: “inactive”; `O=C(C[n+]1cc(-c2ccc(Cl)c(Cl)c2)n2c1CCC2)c1cccs1`: “inactive”.
For the molecule `Cn1c(=O)n(C)c2cc(C(=O)Nc3ccc(Br)cc3)ccc21`, the B-score entry is “inactive”.
Next, `N=c1c2c3c(sc2ncn1CCCN1CCOCC1)CCCCC3`: 6.58 (active); `CCCc1cc(=O)oc2c(C)c(OC(C)C(=O)NCC(O)c3ccccc3)ccc12` (stereo unspecified): “inactive”.

The values above are taken from PubChem BioAssay AID488977 (Johns Hopkins Ion Channel Center, 2010).
